Test results reported in the supplement of paper PMC10849652.
The full data set covers some 8,800 targets. This sample favours those with a hit. About 0.5% of all pairs of compound and target were hits. Values without a mark were called inactive.

Assays:
Experiment in all cases: log2 fold change, soluble protein after heating vs DMSO (PISA); higher = thermal stabilisation; K562 lysate, 10 uM; active = over 0.2 and 3.5 SD of the protein, either way, in both replicates (recomputed)
vemurafenib = compound: CCCS(=O)(=O)Nc1ccc(F)c(C(=O)c2c[nH]c3ncc(-c4ccc(Cl)cc4)cc23)c1F [vemurafenib]
Outline: (§1)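 Quantification was by TMTpro 16plex LC-MS/MS with equalised channel sums, applied to the supernatant after 21,000xg for 90 min. Samples were crude K562 extract at 1 mg/mL protein in PBS pH 7.4 with 1 mM MgCl2, treated with 10 μM compound for 30 min, heated for 3 min across 48°C-58°C, pooled and brought to 0.5% NP-40 at 4°C. Values are log-two fold changes in thermal stability relative to solvent controls, from duplicates.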

[1] = compound: CCCS(=O)(=O)Nc1ccc(F)c(C(=O)c2c[nH]c3ncc(Cl)cc23)c1F
Outline: as §1

barasertib = compound: CCN(CCCOc1ccc2c(Nc3cc(CC(=O)Nc4cccc(F)c4)[nH]n3)ncnc2c1)CCOP(=O)(O)O [barasertib]
Outline: as §1

[2] = compound: CC[C@@H]1C(=O)N(C)c2cnc(Nc3ccc(C(=O)NC4CCN(C)CC4)cc3OC)nc2N1C1CCCC1
Outline: as §1

volasertib = compound: CC[C@@H]1C(=O)N(C)c2cnc(Nc3ccc(C(=O)N[C@H]4CC[C@H](N5CCN(CC6CC6)CC5)CC4)cc3OC)nc2N1C(C)C [volasertib]
Outline: as §1

[3] = compound: CCn1c(C(=O)N(C2CC2)C2CC2)cc2c3c(ncn3C)c(Nc3cc(C)n(C)n3)nc21
Outline: as §1

[4] = compound: CCn1cc(-c2ccnc3[nH]c(-c4cccc(CN(C)C)c4)cc23)c(-c2ccc(NC(=O)N(C)C)cc2)n1
Outline: as §1

[5] = compound: CN1CCC(CNc2ccc3ncc(-c4cccc(OC(F)(F)F)c4)n3n2)CC1
Outline: as §1

saracatinib = compound: CN1CCN(CCOc2cc(OC3CCOCC3)c3c(Nc4c(Cl)ccc5c4OCO5)ncnc3c2)CC1 [saracatinib]
Outline: as §1

sotrastaurin = compound: CN1CCN(c2nc(C3=C(c4c[nH]c5ccccc45)C(=O)NC3=O)c3ccccc3n2)CC1 [sotrastaurin]
Outline: as §1

alvocidib = compound: CN1CC[C@H](c2c(O)cc(O)c3c(=O)cc(-c4ccccc4Cl)oc23)[C@H](O)C1 [alvocidib]
Outline: as §1

Tubastatin A = compound: CN1CCc2c(c3ccccc3n2Cc2ccc(C(=O)NO)cc2)C1 [Tubastatin A]
Outline: as §1

[6] = compound: CNC(=O)C1=CC=CC=C1NC2=NC(=NC=C2Cl)NC3=C(C=C(C=C3)N4CCOCC4)OC
Outline: as §1

defactinib = compound: CNC(=O)c1ccc(Nc2ncc(C(F)(F)F)c(NCc3nccnc3N(C)S(C)(=O)=O)n2)cc1 [defactinib]
Outline: as §1

[7] = compound: CNc1nc(-c2ccc3c(N)n[nH]c3c2)cc(N2C[C@@H](C(=O)NC3CCCCC3)CC[C@H]2C)n1
Outline: as §1

encorafenib = compound: COC(=O)N[C@@H](C)CNc1nccc(-c2cn(C(C)C)nc2-c2cc(Cl)cc(NS(C)(=O)=O)c2F)n1 [encorafenib]
Outline: as §1

[8] = compound: COC(=O)[C@H](CCSC)NC(=O)C1=C(C=C(C=C1)NC[C@H](CS)N)C2=CC=CC=C2
Outline: as §1

alisertib = compound: COc1cc(Nc2ncc3c(n2)-c2ccc(Cl)cc2C(c2c(F)cccc2OC)=NC3)ccc1C(=O)O [alisertib]
Outline: as §1

[9] = compound: COc1cc2nc(-c3cc(F)ccc3O)nc(N[C@@H]3CNC[C@H]3C(C)(C)O)c2cc1OC
Outline: as §1

gefitinib = compound: COc1cc2ncnc(Nc3ccc(F)c(Cl)c3)c2cc1OCCCN1CCOCC1 [gefitinib]
Outline: as §1

Chain of UniProt Q9Y6I4 (Q9Y6I4 whole entry, looked up): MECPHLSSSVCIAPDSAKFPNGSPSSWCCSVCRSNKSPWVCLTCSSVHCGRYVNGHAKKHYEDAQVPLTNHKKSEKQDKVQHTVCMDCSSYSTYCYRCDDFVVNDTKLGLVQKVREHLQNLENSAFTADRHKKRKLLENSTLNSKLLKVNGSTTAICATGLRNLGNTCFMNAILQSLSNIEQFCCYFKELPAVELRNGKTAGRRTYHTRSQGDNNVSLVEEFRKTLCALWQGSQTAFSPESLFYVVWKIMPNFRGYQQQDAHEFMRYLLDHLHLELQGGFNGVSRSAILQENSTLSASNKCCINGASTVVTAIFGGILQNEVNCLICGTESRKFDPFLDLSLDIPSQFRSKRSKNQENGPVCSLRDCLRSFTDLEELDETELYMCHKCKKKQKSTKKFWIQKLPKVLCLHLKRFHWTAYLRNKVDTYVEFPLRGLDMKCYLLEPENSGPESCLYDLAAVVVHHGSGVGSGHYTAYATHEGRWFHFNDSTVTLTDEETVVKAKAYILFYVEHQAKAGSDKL
Chain of UniProt P26640 (P26640 whole entry, looked up): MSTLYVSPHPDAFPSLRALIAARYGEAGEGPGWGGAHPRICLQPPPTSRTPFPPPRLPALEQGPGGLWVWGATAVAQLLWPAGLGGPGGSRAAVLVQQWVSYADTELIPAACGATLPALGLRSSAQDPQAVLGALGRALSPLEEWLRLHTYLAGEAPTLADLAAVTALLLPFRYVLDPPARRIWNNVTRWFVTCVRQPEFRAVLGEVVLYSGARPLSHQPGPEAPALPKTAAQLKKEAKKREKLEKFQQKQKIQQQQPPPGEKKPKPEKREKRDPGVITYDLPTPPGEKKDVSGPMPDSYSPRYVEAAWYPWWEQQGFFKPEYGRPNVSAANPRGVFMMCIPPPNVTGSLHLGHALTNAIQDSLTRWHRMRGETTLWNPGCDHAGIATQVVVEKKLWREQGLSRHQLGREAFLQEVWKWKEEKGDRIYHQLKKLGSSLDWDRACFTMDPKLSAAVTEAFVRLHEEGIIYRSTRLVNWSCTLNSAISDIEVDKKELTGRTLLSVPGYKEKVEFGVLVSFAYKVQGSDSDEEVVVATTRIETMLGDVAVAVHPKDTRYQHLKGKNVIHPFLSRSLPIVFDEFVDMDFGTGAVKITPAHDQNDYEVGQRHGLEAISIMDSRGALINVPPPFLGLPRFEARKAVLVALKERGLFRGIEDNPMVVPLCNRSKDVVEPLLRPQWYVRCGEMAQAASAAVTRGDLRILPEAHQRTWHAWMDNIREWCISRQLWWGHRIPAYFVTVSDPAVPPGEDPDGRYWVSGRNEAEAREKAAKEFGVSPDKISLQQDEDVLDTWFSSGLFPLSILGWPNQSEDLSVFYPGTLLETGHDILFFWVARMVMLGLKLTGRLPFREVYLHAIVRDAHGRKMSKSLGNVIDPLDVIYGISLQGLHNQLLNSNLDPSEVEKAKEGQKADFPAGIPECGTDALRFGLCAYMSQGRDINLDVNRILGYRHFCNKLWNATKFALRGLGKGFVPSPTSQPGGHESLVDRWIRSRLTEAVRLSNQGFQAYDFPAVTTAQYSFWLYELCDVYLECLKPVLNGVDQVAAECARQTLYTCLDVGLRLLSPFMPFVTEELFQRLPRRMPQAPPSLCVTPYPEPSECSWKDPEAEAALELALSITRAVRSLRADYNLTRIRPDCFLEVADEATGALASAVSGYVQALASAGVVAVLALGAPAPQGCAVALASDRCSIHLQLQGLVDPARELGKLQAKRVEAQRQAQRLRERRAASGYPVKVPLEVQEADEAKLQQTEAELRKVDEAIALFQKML
Chain of UniProt Q86WB0 (Q86WB0 whole entry, looked up): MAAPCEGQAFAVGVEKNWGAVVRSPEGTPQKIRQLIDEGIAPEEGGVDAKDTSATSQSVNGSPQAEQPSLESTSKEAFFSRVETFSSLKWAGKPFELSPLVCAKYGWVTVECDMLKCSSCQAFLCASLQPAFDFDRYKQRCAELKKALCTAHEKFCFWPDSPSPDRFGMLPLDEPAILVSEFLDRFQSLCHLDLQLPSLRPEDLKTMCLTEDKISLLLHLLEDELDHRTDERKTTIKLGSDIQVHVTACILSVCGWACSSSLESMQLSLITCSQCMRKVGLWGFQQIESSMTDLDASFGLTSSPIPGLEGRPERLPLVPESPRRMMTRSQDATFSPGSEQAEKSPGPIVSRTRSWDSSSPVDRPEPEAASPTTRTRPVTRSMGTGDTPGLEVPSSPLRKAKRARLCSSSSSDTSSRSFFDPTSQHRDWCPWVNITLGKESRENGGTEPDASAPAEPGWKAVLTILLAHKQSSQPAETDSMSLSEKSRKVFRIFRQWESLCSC
Chain of UniProt O95619 (O95619 whole entry, looked up): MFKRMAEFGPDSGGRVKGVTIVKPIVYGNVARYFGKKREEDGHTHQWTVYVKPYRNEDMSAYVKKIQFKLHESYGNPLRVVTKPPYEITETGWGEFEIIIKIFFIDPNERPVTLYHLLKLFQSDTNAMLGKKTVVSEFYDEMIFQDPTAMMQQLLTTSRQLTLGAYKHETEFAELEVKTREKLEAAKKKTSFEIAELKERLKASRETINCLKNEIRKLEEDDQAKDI
Chain of UniProt Q14191 (Q14191 whole entry, looked up): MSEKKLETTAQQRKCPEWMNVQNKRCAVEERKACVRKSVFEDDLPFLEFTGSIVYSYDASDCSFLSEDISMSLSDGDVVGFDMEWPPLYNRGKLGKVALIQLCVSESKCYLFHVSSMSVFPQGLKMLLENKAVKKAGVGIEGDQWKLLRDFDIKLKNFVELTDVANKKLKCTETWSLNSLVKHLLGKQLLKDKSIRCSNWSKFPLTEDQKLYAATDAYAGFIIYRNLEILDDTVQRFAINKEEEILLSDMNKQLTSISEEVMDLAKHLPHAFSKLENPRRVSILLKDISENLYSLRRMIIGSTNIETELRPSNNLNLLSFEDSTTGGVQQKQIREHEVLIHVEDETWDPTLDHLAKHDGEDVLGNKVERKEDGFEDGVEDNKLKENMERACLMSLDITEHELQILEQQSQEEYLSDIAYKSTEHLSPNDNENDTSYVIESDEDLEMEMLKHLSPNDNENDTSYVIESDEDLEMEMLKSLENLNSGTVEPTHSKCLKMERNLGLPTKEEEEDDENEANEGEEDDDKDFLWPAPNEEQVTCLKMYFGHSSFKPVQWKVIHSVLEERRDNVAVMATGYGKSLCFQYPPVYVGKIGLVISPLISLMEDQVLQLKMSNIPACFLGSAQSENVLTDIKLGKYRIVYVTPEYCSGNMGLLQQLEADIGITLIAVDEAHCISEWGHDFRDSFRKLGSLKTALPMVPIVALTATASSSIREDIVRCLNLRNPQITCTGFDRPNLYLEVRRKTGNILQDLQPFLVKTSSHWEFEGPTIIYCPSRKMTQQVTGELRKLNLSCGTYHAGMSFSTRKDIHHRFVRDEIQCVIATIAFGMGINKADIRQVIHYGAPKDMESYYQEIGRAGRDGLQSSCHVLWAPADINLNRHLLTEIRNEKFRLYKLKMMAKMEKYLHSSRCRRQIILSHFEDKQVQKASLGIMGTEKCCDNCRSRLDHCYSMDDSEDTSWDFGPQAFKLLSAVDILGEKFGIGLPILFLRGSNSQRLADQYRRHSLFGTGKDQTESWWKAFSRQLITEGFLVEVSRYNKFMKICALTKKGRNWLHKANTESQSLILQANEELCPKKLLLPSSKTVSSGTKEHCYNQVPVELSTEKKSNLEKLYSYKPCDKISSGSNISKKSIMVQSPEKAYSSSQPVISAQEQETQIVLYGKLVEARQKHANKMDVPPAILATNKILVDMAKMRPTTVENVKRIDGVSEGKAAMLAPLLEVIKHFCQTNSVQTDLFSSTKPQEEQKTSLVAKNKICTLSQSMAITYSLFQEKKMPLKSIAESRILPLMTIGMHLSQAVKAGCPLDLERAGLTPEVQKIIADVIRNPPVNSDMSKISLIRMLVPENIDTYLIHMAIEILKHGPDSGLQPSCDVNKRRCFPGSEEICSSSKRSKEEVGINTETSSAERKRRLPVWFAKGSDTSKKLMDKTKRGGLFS
Chain of UniProt Q9NUE0 (Q9NUE0 whole entry, looked up): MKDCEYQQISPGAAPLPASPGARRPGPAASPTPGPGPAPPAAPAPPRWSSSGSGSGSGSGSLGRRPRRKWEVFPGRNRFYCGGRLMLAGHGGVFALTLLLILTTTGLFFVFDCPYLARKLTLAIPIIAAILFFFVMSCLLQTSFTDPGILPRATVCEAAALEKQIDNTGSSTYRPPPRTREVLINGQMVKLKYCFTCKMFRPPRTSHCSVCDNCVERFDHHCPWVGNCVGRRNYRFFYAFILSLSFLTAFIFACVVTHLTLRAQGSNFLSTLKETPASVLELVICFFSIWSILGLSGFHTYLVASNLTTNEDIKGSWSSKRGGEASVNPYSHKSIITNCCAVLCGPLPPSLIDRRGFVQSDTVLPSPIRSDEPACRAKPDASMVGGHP
Chain of UniProt Q9NWK9 (Q9NWK9 whole entry, looked up): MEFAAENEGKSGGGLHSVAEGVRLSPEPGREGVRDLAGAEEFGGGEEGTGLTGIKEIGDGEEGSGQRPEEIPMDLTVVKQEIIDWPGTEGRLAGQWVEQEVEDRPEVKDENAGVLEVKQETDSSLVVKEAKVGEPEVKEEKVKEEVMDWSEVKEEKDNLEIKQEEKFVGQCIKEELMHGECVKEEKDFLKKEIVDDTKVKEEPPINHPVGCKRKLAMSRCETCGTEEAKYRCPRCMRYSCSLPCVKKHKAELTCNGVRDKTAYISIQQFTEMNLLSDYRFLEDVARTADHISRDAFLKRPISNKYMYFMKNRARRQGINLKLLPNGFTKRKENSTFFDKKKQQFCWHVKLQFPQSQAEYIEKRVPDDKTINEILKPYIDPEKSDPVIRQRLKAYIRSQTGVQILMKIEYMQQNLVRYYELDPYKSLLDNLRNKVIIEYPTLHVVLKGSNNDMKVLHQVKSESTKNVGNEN
Chain of UniProt O00488 (O00488 whole entry, looked up): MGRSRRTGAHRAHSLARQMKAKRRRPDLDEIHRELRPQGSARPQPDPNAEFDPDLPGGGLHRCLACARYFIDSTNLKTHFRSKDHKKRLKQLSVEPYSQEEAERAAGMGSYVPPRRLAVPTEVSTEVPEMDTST

| Target | log2 fold change (vemurafenib) | log2 fold change [1] | log2 fold change (barasertib) | log2 fold change [2] | log2 fold change (volasertib) | log2 fold change [3] | log2 fold change [4] | log2 fold change [5] | log2 fold change (saracatinib) | log2 fold change (sotrastaurin) | log2 fold change (alvocidib) | log2 fold change (Tubastatin A) | log2 fold change [6] | log2 fold change (defactinib) | log2 fold change [7] | log2 fold change (encorafenib) | log2 fold change [8] | log2 fold change (alisertib) | log2 fold change [9] | log2 fold change (gefitinib) |
| --- | --- | --- | --- | --- | --- | --- | --- | --- | --- | --- | --- | --- | --- | --- | --- | --- | --- | --- | --- | --- |
| ZNF217 (UniProt O75362) | 0.043 | 0.019 | 0.047 | 0.099 | -0.021 | -0.028 | -0.021 | 0.076 | 0.013 | 0.052 | -0.144 | -0.076 | 0.009 | -0.045 | -0.004 | -0.06 | -0.037 | 0.032 | 0.219 | -0.013 |
| ZNHIT6 (UniProt Q9NWK9) | -0.001 | 0.035 | 0.009 | 0.023 | -0.016 | 0.05 | 0.089 | -0.071 | -0.029 | -0.005 | 0.004 | -0.046 | 0.034 | -0.04 | 0.086 | 0.037 | 0.118 | -0.021 | -0.022 | 0.008 |
| UTP18 (UniProt Q9Y5J1) | -0.011 | 0.067 | -0.036 | 0.057 | -0.069 | 0.024 | -0.004 | -0.042 | 0.031 | 0.012 | 0.009 | -0.05 | 0.075 | -0.086 | -0.049 | -0.028 | 0.006 | -0.032 | -0.05 | -0.046 |
| WDR36 (UniProt Q8NI36) | 0.014 | 0.018 | 0.011 | -0.058 | -0.022 | 0.034 | 0.012 | -0.076 | -0.015 | 0.044 | 0.021 | -0.102 | 0.028 | -0.018 | -0.062 | -0.025 | 0.134 | 0.008 | 0.004 | -0.03 |
| YEATS4 (UniProt O95619) | -0.032 | 0.003 | 0.05 | 0.045 | -0.028 | 0.014 | 0.746 (active) | 0 | 0.031 | 0.022 | 0.105 | 0.004 | 0.012 | 0.007 | -0.054 | -0.004 | -0.062 | 0.315 (active) | -0.008 | -0.064 |
| WDCP (UniProt Q9H6R7) | -0.004 | 0.033 | 0.032 | 0.031 | -0.019 | -0.04 | 0.003 | 0.01 | -0.011 | 0.039 | 0.019 | -0.138 | 0.025 | 0.005 | 0.032 | 0.024 | -0.019 | 0.01 | 0.062 | -0.017 |
| VRK2 (UniProt Q86Y07) | 0.113 | 0.148 | 0.048 | -0.032 | -0.008 | 0.01 | -0.104 | 0.182 | -0.022 | 0.151 | 0.503 (active) | -0.017 | 0.067 | 0.156 | -0.044 | -0.068 | 0.032 | -0.033 | 0.008 | -0.08 |
| ZC3HC1 (UniProt Q86WB0) | -0.006 | 0.027 | -0.029 | -0.036 | 0.015 | 0.008 | 0.253 (active) | -0.075 | -0.03 | -0.022 | 0.049 | -0.101 | 0.018 | -0.015 | 0.034 | -0.001 | 0.078 | 0.022 | -0.013 | 0.024 |
| ZDHHC18 (UniProt Q9NUE0) | 0.043 | 0.026 | 0.016 | -0.019 | -0.052 | -0.068 | -0.138 | 0.085 | 0.036 | 0.04 | -0.09 | -0.016 | 0.222 | 0.029 | -0.044 | -0.038 | 0.042 | -0.131 | -0.036 | -0.069 |
| VARS (UniProt P26640) | 0.028 | 0.007 | 0.036 | -0.077 | -0.082 | 0.04 | -0.014 | -0.039 | -0.001 | 0.03 | -0.003 | -0.086 | 0.002 | 0.025 | -0.008 | -0.008 | 0.16 | -0.02 | 0.003 | -0.006 |
| USP3 (UniProt Q9Y6I4) | 0.041 | -0.007 | 0.008 | 0.023 | -0.012 | -0.011 | 0.064 | -0.041 | 0.011 | 0.011 | 0.002 | -0.154 | -0.046 | 0.013 | -0.024 | 0.03 | 0.022 | -0.008 | 0.028 | -0.005 |
| WRN (UniProt Q14191) | -0.032 | -0.065 | 0.026 | -0.032 | 0.007 | 0.053 | -0.052 | 0.022 | 0.008 | 0.031 | -0.029 | -0.071 | -0.007 | 0.023 | -0.025 | 0.016 | -0.013 | -0.037 | 0 | 0.047 |
| WDR24 (UniProt Q96S15) | 0.083 | -0.036 | 0.129 | -0.055 | -0.035 | 0.047 | -0.026 | 0.043 | 0.078 | 0.082 | -0.001 | -0.096 | -0.032 | 0.053 | -0.054 | 0.022 | 0.125 | -0.02 | 0.021 | -0.008 |
| XAB2 (UniProt Q9HCS7) | 0.033 | 0.075 | -0.015 | 0.065 | -0.02 | 0.05 | -0.044 | 0.017 | 0.006 | 0 | -0.003 | -0.039 | 0.012 | 0.008 | 0.014 | -0.045 | 0.2 | -0.017 | 0.025 | 0.046 |
| ULK3 isoform 4 (UniProt Q6PHR2) | 0.022 | -0.042 | 0.001 | -0.196 | -0.139 |  | -0.634 (active) | -0.285 | 0.18 | -0.077 | -0.014 |  | 0.004 | 0.039 | 0.016 | -0.089 | -0.061 |  | 0.089 |  |
| ZNF593 (UniProt O00488) | 0.001 | 0.037 | -0.026 | -0.174 | -0.034 | 0.078 | -0.012 | 0.016 | -0.012 | -0.105 | -0.005 | -0.07 | -0.135 | 0.044 | -0.011 | -0.006 | -0.088 |  | 0.231 |  |
